Screens deposited in PubChem by National Center for Advancing Translational Sciences (NCATS).
In the library only some 7.3% were active in any assay of this set; here they are far more common.
HCMV inh: qHTS Assay for inhibitors of the human cytomegalovirus (HCMV) | HFF cells, HCMV-luciferase reporter, 72 h; stronger effect = lower value | activity change, negative = inhibition, % at 57.5 µM | 410,000 compounds, 4.5% hits; in the data active means activity change below about -60%; inconclusive means no clear call, values can overlap the other calls; inactive means above about -39%
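Compounds were evaluated in HFFs infected with an HCMV luciferase reporter virus (MOI 1 PFU/cell). Luciferase in lysates collected 72 h post infection served as the replication measure.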
VACV Venus inh: qHTS for Stage-Specific Inhibitors of Vaccinia Orthopoxvirus: Venus Reporter Primary qHTS; AID 720580, 2013; 330,000 compounds, 0.46% hits; Vaccinia virus Venus reporter expression, fluorescence; Potency, µM (highest dose often 36.5 µM), usual class: inhibitors; calls by dose curve; tested in A549 cells; further: nearly all actives have a fitted effect of over 30% in size
HCV inhibitor: qHTS Assay for Inhibitors of Hepatitis C Virus (HCV) | Huh7.5.1 HCVcc-Cre infection, luciferase reporter, 44 h | Potency, µM (titrated, usually from 41.8 µM), usual class: inhibitors | 340,000 compounds, 3.4% hits | AID 651820, 2012; active means well fitted inhibition curve with a large enough effect; inconclusive means small, poorly fitted or top-dose-only effect, or another doubt; inactive means no such curve, though single readings can be large or run the other way
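Infectious HCV cell culture screen: compound-treated cells (1,000/well, pre-plated 4 h) are infected with HCVcc-Cre at roughly 0.5 moi and grown 44 h. Infection is quantified by luciferase signal after 15 min substrate incubation at room temperature.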
Vaccinia mCherry: qHTS for Stage-Specific Inhibitors of Vaccinia Orthopoxvirus: mCherry Reporter Primary qHTS | Vaccinia virus mCherry reporter infection, fluorescence | Potency, µM (series often up to 36.5 µM), usual class: inhibitors | 310,000 compounds, 0.63% hits | AID 720579, 2013; calls by dose curve; tested in A549 cells; further: nearly all actives have a fitted effect of over 35% in size
FMDV antiviral: High Throughput Screening for Foot and Mouth Disease Virus Antivirals; FMDV antiviral cell-based qHTS; Potency, µM (top dose mostly 57.9 µM), actives largely listed as inhibitors; 410,000 compounds, 1.2% hits; calls by dose curve; tested in HEK293T cells; further: read-out not given here; nearly all actives have a fitted effect of over 45% in size
Each line names hits and unclear results; the compound was inactive in the other large screens.

CCOC(=O)c1c(NC(=O)/C=C/c2ccc(OCC)c(OC)c2)sc2c1CCC2	none (no result: HCV inhibitor)
O=C(C[C@H]1C/C=C\CC[C@H](Cc2ccc(F)cc2)C(=O)O[C@H](c2ccccc2)CNC1=O)N[C@H](CO)Cc1ccccc1	VACV Venus inh inconclusive, Vaccinia mCherry inconclusive, FMDV antiviral inconclusive
CCCCCCN(C(=O)CCCCCN1C(=O)NC(c2ccc(-c3ccccc3)cc2)C(C(=O)OCc2ccccc2)=C1C)C(C)C(=O)NCCCC (centres undefined)	none (no result: VACV Venus inh, Vaccinia mCherry, FMDV antiviral)
Cc1ccc(C(O)(c2ccc(C)c(C)c2)C2CN3CCC2CC3)cc1C (centres undefined)	HCMV inh -97, HCV inhibitor inconclusive, FMDV antiviral inconclusive (no result: VACV Venus inh, Vaccinia mCherry)
Cc1nc(N2CCN(S(=O)(=O)c3ccccc3C#N)CC2)c2c(-c3ccccc3)csc2n1	HCMV inh -74, HCV inhibitor 8.9µM, FMDV antiviral inconclusive (no result: VACV Venus inh, Vaccinia mCherry)
Cc1cccc(/C=C/C(=O)c2ccc(NC3=NCCCS3)cc2)c1	HCMV inh -98.0, VACV Venus inh inconclusive, HCV inhibitor 11.2µM, FMDV antiviral inconclusive
COc1ccc(N(C(=O)c2ccco2)C(C(=O)NC2CCCCC2)c2ccccc2)cc1 (centres undefined)	HCMV inh -77.1 (no result: Vaccinia mCherry)
COc1ccc(/C(N)=N/OC(=O)C2CCC(=O)N2S(=O)(=O)c2ccc(C)cc2)cc1OC (centres undefined)	HCMV inh -87.4
O=C(Nc1cccc(Cl)c1)c1ccc(F)c(S(=O)(=O)NCc2cccs2)c1	HCMV inh -93, VACV Venus inh inconclusive, HCV inhibitor inconclusive, FMDV antiviral inconclusive
COC(=O)C1=C(C)N(Cc2ccccc2)C(=NCCc2cccnc2)N[C@H]1c1ccc(Br)cc1	VACV Venus inh 13µM, HCV inhibitor 2.8µM, Vaccinia mCherry inconclusive, FMDV antiviral inconclusive (no result: HCMV inh)
OCC(O)C(O)C(O)C(O)C(O)CO (centres undefined)	none (no result: HCMV inh, HCV inhibitor)
Cc1cccc2sc(NC(=O)C3CC3)nc12	none
CCc1nc2sc3c(N4CCCCC4)ncnc3c2c2c1CCCC2	none (no result: HCV inhibitor)
Cc1ccc(C2CC(=O)n3nc(-c4ccc(F)cc4)nc3S2)cc1 (centres undefined)	none (no result: HCV inhibitor)
CCn1cc(/C=C(\NC(=O)c2ccc(OC)cc2)C(=O)N2CCOCC2)c2ccccc21	none (no result: VACV Venus inh, Vaccinia mCherry)
CCN(CC)S(=O)(=O)c1nnc(NC(=O)COc2ccc(C)cc2)s1	none (no result: HCV inhibitor)
COCCn1c(C)cc(C(=O)CSc2ccc3ccccc3n2)c1C	HCV inhibitor 10µM (no result: Vaccinia mCherry)
COc1ccc(CN2C(=O)C(CC(=O)NCCN3CCOCC3)CC(C(=O)N3CCOCC3)=C2C)cc1 (centres undefined)	none (no result: HCV inhibitor)
COc1ccc(OC)c(CCNC(=O)c2cc3cccc4c3n2CCS4)c1	FMDV antiviral 4.5µM (no result: HCV inhibitor)
CC(C)(C)N=Cc1cc(-c2ccccc2)sc1O	HCV inhibitor 10µM
O=C(C[n+]1ccccc1)N/N=C/c1cc(Br)ccc1F	HCMV inh -99
CCCn1nc(C(=O)NNC(=O)CCCOc2ccc(C)cc2)c2ccccc2c1=O	none
CCOC(=O)CC(NS(=O)(=O)c1ccc2[nH]c(=O)sc2c1)c1ccc(C)cc1 (centres undefined)	none
CCC(OCC(O)CN1CCN(CCN2C(=O)c3cccc4cccc(c34)C2=O)CC1)c1ccccc1 (centres undefined)	HCMV inh inconclusive, VACV Venus inh inconclusive, HCV inhibitor 7.9µM, Vaccinia mCherry inconclusive, FMDV antiviral 28µM
Cc1ccc(-c2nc3c4ccccc4ccn3c2Cc2ccsc2)cc1	none (no result: HCV inhibitor)
CCOC(=O)C1=CCN(S(=O)(=O)c2ccccc2Br)C1c1ccc(Cl)cc1 (centres undefined)	none (no result: VACV Venus inh, HCV inhibitor, Vaccinia mCherry, FMDV antiviral)
Cc1ccc(-c2ccnc3cc(C)nn23)cc1	HCMV inh inconclusive, HCV inhibitor inconclusive (no result: VACV Venus inh, Vaccinia mCherry)
O=C(Cn1c(-c2ccccc2)c[n+]2ccsc12)c1ccc([N+](=O)[O-])cc1	HCMV inh -99, HCV inhibitor 10µM (no result: VACV Venus inh, Vaccinia mCherry)
Cc1ccc(CC(=O)Nc2nc3ccccc3s2)cc1	none
S=C1NC2=C(CCC/C2=C\c2ccccc2)C(c2ccccc2)N1 (centres undefined)	HCMV inh inconclusive, HCV inhibitor inconclusive, FMDV antiviral inconclusive
CCCn1nc(NC(=O)c2ccco2)c2cc3ccccc3nc21	HCV inhibitor 35µM, FMDV antiviral inconclusive (no result: VACV Venus inh, Vaccinia mCherry)
Cc1cc2c(cc1C)NC(=O)C(C)CN2 (centres undefined)	Vaccinia mCherry inconclusive (no result: HCV inhibitor)
Cc1ccc(-c2nnc(Nc3ccc4c(c3)OCO4)c3ccccc23)cc1S(=O)(=O)NC(C)C	HCMV inh -92.3, VACV Venus inh inconclusive, HCV inhibitor inconclusive, Vaccinia mCherry inconclusive
Cc1cccc(NC(=O)Cn2ncc3c4ccccc4n(Cc4ccccc4)c3c2=O)c1C	none (no result: HCV inhibitor)
CC1(C)N=C(c2ccc(F)cc2)C(=O)N1CC(=O)Nc1ccccc1Cl	none (no result: HCV inhibitor)
O=C(NCCSc1c(-c2ccccc2)[nH]c2ccccc12)c1ccc(S(=O)(=O)N2CCOCC2)cc1	HCMV inh inconclusive, VACV Venus inh inconclusive, Vaccinia mCherry inconclusive (no result: HCV inhibitor)
COc1ccccc1NC(=O)c1ccc(S(=O)(=O)N2CCCC(C)C2)cc1 (centres undefined)	HCMV inh -63.5, HCV inhibitor inconclusive
CCCCNC(=O)c1cc2nc3c(c(C(F)(F)F)n2n1)CCc1ccccc1-3	none
CCOc1cc(N2CCOCC2)c(OCC)cc1NC(=O)c1ccc(C)cc1	HCMV inh inconclusive, HCV inhibitor inconclusive
O=C(NCCc1ccc(Cl)cc1)C1CCC(CNc2nc(=S)[nH]c3ccccc23)CC1 (centres undefined)	HCMV inh -82, HCV inhibitor 11µM
COc1ccc(CN(C)C[C@@H]2OCCCC[C@H](C)Oc3ccc(NC(=O)Nc4ccc(F)cc4)cc3C(=O)N([C@H](C)CO)C[C@H]2C)cc1	HCMV inh -102, FMDV antiviral inconclusive (no result: HCV inhibitor)
Cc1noc(/C=C/c2nn(C)cc2Cl)c1[N+](=O)[O-]	HCMV inh -98, HCV inhibitor inconclusive, FMDV antiviral inconclusive (no result: VACV Venus inh, Vaccinia mCherry)
CSc1cccc(NS(=O)(=O)c2ccc3c(c2)CCN3C(C)=O)c1	HCMV inh -88, HCV inhibitor 5.6µM (no result: VACV Venus inh, Vaccinia mCherry)
CNC(=S)N/N=C(\C)c1ccc(C(C)(C)C)cc1	HCV inhibitor inconclusive
C=CCNC(=O)/C(C#N)=C\c1cc(Cl)c(O)c(OCC)c1	none
COc1ccc(C(C(=O)NC2CCCCC2)N(C(=O)CCl)c2ccc(Cl)cc2)cc1 (centres undefined)	HCMV inh -101.3, HCV inhibitor 0.562µM, FMDV antiviral 15.8µM
COc1cccc(NC(=O)c2cnc(SCC(=O)N3CCOCC3)n(C)c2=O)c1	FMDV antiviral 22µM (no result: HCV inhibitor)
O=c1[nH]c(CN2CCN(S(=O)(=O)/C=C/c3ccccc3)CC2)nc2ccccc12	none
COc1ccc(-c2nc3ccc(NC(C)=O)cc3c(=O)n2Cc2cccc(Cl)c2)cc1COc1ccc(NC(C)=O)cc1	none (no result: HCMV inh, HCV inhibitor, FMDV antiviral)
CC1CCCN(C(=O)CN2CCC(c3nc4ccc(Cl)cc4[nH]3)CC2)C1 (centres undefined)	HCV inhibitor inconclusive (no result: VACV Venus inh, Vaccinia mCherry)
CNC(=O)OC1CC2CC1[C@H]1CCCCN1C2=O (some centres undefined)	none (no result: HCV inhibitor)
COc1ccc(C2C(C#N)=C(N)N(c3sc4c(c3C#N)CCCC4)C3=C2C(=O)CC(C)(C)C3)cc1OC (centres undefined)	HCV inhibitor inconclusive (no result: VACV Venus inh, Vaccinia mCherry)
CN1/C(=C\C(=S)NC(=O)c2ccc([N+](=O)[O-])cc2)C(C)(C)c2ccccc21	HCV inhibitor inconclusive (no result: VACV Venus inh, Vaccinia mCherry)
CC(=O)c1ccc(NC(=S)NC(=O)c2c(Cl)c(C)nn2C)cc1	HCMV inh inconclusive
COc1cc2nc3occc3c(OC)c2cc1OC	HCMV inh -71.9, HCV inhibitor inconclusive
Cc1cccc(C(=O)Nc2ccccc2SCC2CSc3nc4ccccc4c(=O)n32)c1 (centres undefined)	HCMV inh -75 (no result: Vaccinia mCherry)
COCCn1nnnc1C(c1cccs1)N1CCN(c2nc3ccccc3s2)CC1 (centres undefined)	HCV inhibitor inconclusive, Vaccinia mCherry inconclusive, FMDV antiviral inconclusive
CS(=O)(=O)Nc1cccc(NC(=O)C2Cc3c(-c4cccc(F)c4)ccnc3O2)c1 (centres undefined)	HCMV inh -78, VACV Venus inh 10µM, Vaccinia mCherry 8.9µM (no result: HCV inhibitor)
NC(=S)N/N=C\c1c2ccccc2cc2ccccc12	VACV Venus inh inconclusive, HCV inhibitor 13µM, Vaccinia mCherry inconclusive
